Assay outcomes: PubChem BioAssay, National Center for Advancing Translational Sciences (NCATS)
ALDH1A1 block = inhibitors of human aldehyde dehydrogenase 1A1; P00352; Purified ALDH1A1, NADH fluorescence, propionaldehyde substrate; Potency, µM (top dose mostly 75.3 µM), for the others: at the top dose activity, negative = inhibition, hits mostly inhibitors; 220,000 tested, 7.3% active; AID 1030; active = well fitted inhibition curve with a large enough effect, not every such curve was filed as active; inconclusive = small, poorly fitted or top-dose-only effect, or another doubt; inactive = no such curve, though single readings can be large or run the other way;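 also: potency is read from the fitted curve at half-maximal effect; plate controls were no enzyme wells and a reference inhibitor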
GLA spleen mod = alpha-galactosidase A (human) modulation | P06280 | human spleen homogenate, 4MU-alpha-Gal fluorescence, 40 min | Potency, µM (titrated, usually from 80 µM), without a hit: at the top dose activity change, negative = inhibition, usual class: inhibitors | 240,000 tested, 0.008% active | AID 2107;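 also: potency is read from the fitted curve at half-maximal effect; 0% = enzyme with vehicle and -100% = no enzyme basal signal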
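Inhibition or activation of alpha-galactosidase in human spleen homogenate is scored by 4-MU fluorescence after 40 min at 37C, pH 5.0, with 1 mM substrate. AC50s come from concentration-response fitted to the Hill equation.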
PNC inhibitor = perinucleolar compartment assembly inhibition; AID 2417; 140,000 tested, 3.1% active; activity change (PNC), negative = inhibition, % at 10 µM; PC3M PTB-GFP, PNC prevalence imaging, 16 h; stronger effect = lower value;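 active = readout at or below -70, meaning at least 70% loss of cells showing the perinucleolar compartment, a nuclear body marking cancer cells; inconclusive = readout between -30 and a set limit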;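 also: plate controls were DMSO wells for no effect and camptothecin positive control wells for full effect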
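PC3M cells stably expressing PTB-GFP, 750–1000 cells/well, treated 16 h at 37 °C with compound (23 nl of library stock), in duplicate. After paraformaldehyde fixation and Hoechst stain, imaged at 20x; PNC prevalence scored by image analysis.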
12-hLO inh = inhibitors of human 12-lipoxygenase (ALOX12) | P18054 | purified 12-hLO, xylenol orange hydroperoxide absorbance | Potency, µM (top dose mostly 57.1 µM), for the others: top-dose activity change, negative = inhibition, usual class: inhibitors | 150,000 tested, 0.12% active | AID 1452; also: potency is read from the fitted curve at half-maximal effect; nearly all actives have a fitted effect of over 55% in size
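Lipoxygenase turnover measured by absorbance at 573 and 405 nm after Fe-XO development. Human 12hLO 150 nM, arachidonate 40 uM, pH 7.0 Hepes buffer with detergent; 15 min compound preincubation, 30 min reaction.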
GLA inh pH 4.5 = inhibitors of human alpha-galactosidase A at pH 4.5; purified enzyme, 4-MU-alpha-Gal fluorescence, pH 4.5; activity change, negative = inhibition, % at 105 µM; 230,000 tested, under 10 active; AID 1467;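 also: 0% = full activity with enzyme and -100% = basal without enzyme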
HPGD block = HPGD (human) dehydrogenase inhibition; 150,000 tested, 4.3% active; Potency, µM, for inactives: at the highest dose activity change, negative = inhibition, usual class: inhibitors; P15428; AID 894; purified HPGD, NADH fluorescence kinetic, PGE2 substrate; active = well fitted inhibition curve with a large enough effect, not every such curve was filed as active; inconclusive = small, poorly fitted or top-dose-only effect, or another doubt; inactive = no such curve, though single readings can be large or run the other way; also: potency is read from the fitted curve at half-maximal effect
Target sequence (P15428 whole entry, looked up): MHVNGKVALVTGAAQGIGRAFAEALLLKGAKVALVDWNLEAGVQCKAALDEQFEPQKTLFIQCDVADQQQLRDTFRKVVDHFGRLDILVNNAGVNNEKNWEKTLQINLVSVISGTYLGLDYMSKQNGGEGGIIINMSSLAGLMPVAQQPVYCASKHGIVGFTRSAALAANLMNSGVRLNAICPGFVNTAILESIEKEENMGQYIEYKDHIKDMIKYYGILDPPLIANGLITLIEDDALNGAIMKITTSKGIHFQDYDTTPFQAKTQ
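20 nM HPGD preincubated 15 min at room temperature with compound in 50 mM Tris-HCl pH 8, 0.01% Tween 20. Started with 1 mM NAD+ and 30 uM prostaglandin E2; NADH fluorescence (360/450 nm) read 5 times over 30-s intervals, last minus first.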
* = called active by the depositor; ? = inconclusive; . = no result shown; [ ] = another dose, or the depositor's remark. Rows were chosen to be rich in hits. Some 10% of all compounds tested hit in one or more screens of this group. Unless noted, calls follow the shape of the dose curve; as a rule, active = well fitted curve in the direction sought with a large enough effect; inconclusive = small, poorly fitted or top-dose-only effect, or another doubt; inactive = no such curve, though single readings can be large; an effect the other way counts as inactive or inconclusive. Unless noted, % is scaled to controls: 0 for no effect and ±100 for the full control effect.

SMILES	ALDH1A1 block	GLA spleen mod	PNC inhibitor	12-hLO inh	GLA inh pH 4.5	HPGD block
CCOc1ccccc1-n1nnnc1SCc1nc2ccccc2s1	10µM*	1%	27	-5%	-10	-13%
CC(=O)OC1C(=O)[C@@]2(C)C(O)CC3OC[C@]3(OC(C)=O)C2C(OC(=O)c2ccccc2)[C@]2(O)CC(OC(=O)C(O)C(NC(=O)c3ccccc3)c3ccccc3)C(C)=C1C2(C)C (some centres undefined)	4%	-2%	.	0%	-5	-9%
CCC1CCCCN1S(=O)(=O)c1ccc(NC(=O)CSc2ncccc2C(=O)O)cc1 (centres undefined)	?	5%	-2	-3%	8	14µM*
C#CCCCCCCCCCCCc1ccco1	20µM*	0%	.	-7%	-1	-23%
Cc1ccccc1NC(=O)CSCC(=O)Nc1ccccc1C	-1%	1%	-28	?	-1	18µM*
O=C1C2CCCCC2C(=O)N1c1ccc(NC2CCCCC2)c([N+](=O)[O-])c1 (centres undefined)	10µM*	-3%	-21	-1%	0	-29%
O=C(CSc1nc2ccccc2n1CCc1ccccc1)N1CCOCC1	-5%	0%	?	1%	-14	.
N#CC1=C(N)SC(N)=C(C#N)C1C1C=CCCC1 (centres undefined)	22µM*	-5%	338	-5%	-3	-23%
O=C(Nc1ccc2c(c1)OCO2)N1CCN(C(=O)C2CCCO2)CC1 (centres undefined)	-1%	-1%	-100*	6%	4	-12%
Cc1ccc2[nH]c(=O)c(CN(C(=O)c3cccs3)c3ccccc3)cc2c1	5%	0%	-85*	0%	5	-2%
COc1ccc(CN(CCC(c2ccccc2)c2ccco2)C(=O)c2ccco2)cc1 (centres undefined)	7.9µM*	-18%	2	-10%	-8	28µM*
CCCS(=O)(=O)N1CCCC(C(=O)c2ccccc2OC)C1 (centres undefined)	?	4%	.	.	2	.
COCc1cc(=O)[nH]c(Nc2nc3ccccc3o2)n1	15%	-2%	-17	-4%	.	-13%
O=C(NC1CCCCCCC1)c1ccc(CNc2c(N3CCOCC3)c(=O)c2=O)cc1	?	-2%	-26	-4%	3	18µM*
CN(Cc1ccccc1)C(=O)COC(=O)c1ccc2c(c1)OCO2	2%	2%	-3	-13%	3	-14%
CCOC(=O)CC1C(=O)NCCN1S(=O)(=O)c1cc(Cl)c(Cl)cc1Cl (centres undefined)	-3%	10%	-98*	2%	-15	2%
COC(=O)[C@H]1[C@@H](C)N(Cc2ccccc2)C(=O)N[C@H]1c1cccc(C(F)(F)F)c1	12%[13.5 µM]	-2%[17.5 µM]	.	3%[11.4 µM]	3	-8%
Cc1onc(-c2ccccc2)c1C(=O)NCCc1ccc(S(N)(=O)=O)cc1	24%	13%	?	0%	2	-14%
Cn1c([N+](=O)[O-])cnc1N1CCN(c2nncs2)C1=O	-3%	9%	.	.	-13	.
Nn1c(C2COc3ccccc3O2)n[nH]c1=S (centres undefined)	4.5µM*	-7%	.	.	-8	.
O=C(CSc1cn(CCNC(=O)c2cccs2)c2ccccc12)NC1CCCC1	?	-18%	-16	0%	5	20µM*
CSc1ccc(Cl)c(C(=O)OCC(=O)NCC(C)C)c1	-13%	-7%	-19	3%	-1	14µM*
O=C1CC(c2ccc(F)cc2)Cc2nc(N3CCc4ccccc43)ncc21 (centres undefined)	?	-14%	16	1%	3	?
COc1ccc(OC)c(NC(=O)N2CCCC(C(=O)c3ccccc3OC)C2)c1 (centres undefined)	13µM*	-5%	.	.	4	.
NC(=S)Nc1ccc(Oc2ccc(NC(N)=S)cc2)cc1	28µM*	2%	?	?	3	22µM*
O=C(COC(=O)c1ccc(Br)o1)Nc1nc2ccccc2s1	5%	2%	?	-6%	-10	-4%
CCc1n[nH]c(=S)n1/N=C/c1c(C)nn(-c2ccccc2)c1Cl	2%	0%	.	.	-7	.
CCC(C)NC(=O)CCNS(=O)(=O)c1ccc(Br)cc1 (centres undefined)	1%	10%	-90*	2%	-9	0%
Cc1ccc(S(=O)(=O)NCCCCCC(=O)Nc2nccs2)cc1	16µM*	-1%	32	-18%	-5	-6%
Nc1nc2c(c(=O)[nH]1)CN(c1ccc(S(N)(=O)=O)cc1)CN2	-4%[13.5 µM]	.	.	0%[11.4 µM]	.	-5%
